Where “and” joins values, the source holds several entries; their conditions need not be identical. Equal entries are not always repeated. Calls of active or inactive are those of the source.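 How the source made its calls, unless noted: active means inhibition at or above 50% relative to wild type and mutant plate controls; inactive means inhibition below 50%.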

The nature of assay [1]: inhibitors of TNFa-induced NFkB p65 translocation, primary screen, imaging, HUVEC, MLSMR starter and 10KST1 sets (AID 438;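 active means inhibition above 20% together with a positive visual image hit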;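 further: compound added about 3h40 before a 20 min TNFalpha stimulation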;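 on inhibition: signal is the nuclear over cytoplasmic p65 intensity ratio per well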). The settings on record: HUVEC TNFa-induced p65 nuclear translocation; cell count: measured here: nuclei count (cytotoxicity indicator), at 2.08 µM; inhibition: at 2 µM, stronger effect = higher value, 0% TNFa-plus-vehicle, 100% no-TNFa wells.
Assay [2] can be described thus: reduction of polyQ htt aggregates in cells – imaging, exon1htt(103Q)mCFP cells, high-content imaging, primary screen (AID 483;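 active means visual image review flags a hit and inhibition of aggregation exceeds 20%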;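 further: compound exposure lasted 3 days before fixation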;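 on nuclei count: percent of the per-plate median nuclei count of sample wells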). The settings on record: exon1htt(103Q)mCFP cell line, aggregate imaging, at 2 µM; inhibition of aggregation: stronger effect = higher value; nuclei count: measured here: cell count, toxicity.
Assay [3] in a line: endothelial E-selectin expression blockers – imaging, HUVEC, immunofluorescence, MLSMR starter and 10KST1 sets, primary screen (AID 487;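 active means visually confirmed hit in the image check and inhibition above 20%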;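 on inhibition: signal is fraction of cell area covered by stained E-selectin grains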;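 on nuclei count: 100% = median nuclei count of all wells on the same plate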). The settings on record: HUVEC TNFalpha-induced E-selectin immunofluorescence imaging, at 2 µM; inhibition: stronger effect = higher value; nuclei count: measured here: cell number, toxicity.
Assay [4] can be described thus: Primary imaging screen for DUSP6 inhibitors that restore phospho-Erk in transfected HeLa cells, chemical complementation (AID 609;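 active means compounds giving at least 50% inhibition in the cell-based MKP-3 phosphatase rescue imaging test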;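 on inhibition: phospho-Erk level distribution per well compared with pooled transfected vehicle control wells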). The conditions noted are these: HeLa MKP-3 transfected, phospho-Erk imaging KS statistic, at 10 µM, cells stimulated with TPA for 15 min.
The target in assay [5] is Dual specificity protein phosphatase 6 (Homo sapiens) (UniProt Q16828). Described as above. The settings on record: HeLa MKP-3 transfected, phospho-Erk imaging KS statistic; at 10 µM; stronger effect = higher value; cells stimulated with TPA for 15 min.
The target of assay [6] is Voltage-gated potassium channel subunit beta-2 (Rattus norvegicus) (UniProt P62483). Put plainly: inhibitors of rat Kvbeta2 reductase activity – biochemical, NADPH fluorescence, primary screen (AID 622;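 active means fluorescence slope higher than the sample average by over 3 SD, cut at about -0.22 in these data, passing the limit was not always enough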;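 further: slope of raw intensity against log time taken from 70 to 1610 s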). The conditions noted are these: recombinant KvBeta, 4-cyanobenzaldehyde reduction, at 10 µM, stronger effect = higher value.
Assay [7] shares this target. Nature of the assay: enhancers of rat Kvbeta2 NADPH turnover – biochemical, NADPH fluorescence, primary screen (AID 623;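 active means NADPH fluorescence slope more negative than the mean of all samples by about 3 SD, 99.7% confidence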;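 further: fluorescence intensity change per second fitted from 20 to 320 s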). The conditions noted are these: Recombinant KvBeta, NADPH fluorescence decrease slope, 10 min; at 10 µM; stronger effect = lower value.
In assay [8] the target is Alpha-2C adrenergic receptor (Homo sapiens) (UniProt P18825). Put plainly: compounds altering alpha2C-coupled GIRK flux – cell-based, HEK293 alpha2C/GIRK1/2, thallium flux, primary screen (AID 624;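 active means fluorescence slope after compound addition differing from the mean of all screened samples at 99.7% confidence, in either direction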;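 further: slope of fluorescence ratio to pre-addition baseline per second over 15 to 24 s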). The settings on record: thallium flux BTC fluorescence, at 10 µM, actives lie on both sides.
Assay [9] in a line: inhibitors of larval lipid processing in zebrafish, primary screen, whole organism, PED6 fluorescence, gall bladder and intestine (AID 686;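 active means a full or partial loss of lipid-probe fluorescence in the fish gall bladder, intestine or both, judged by eye; inactive means no fluorescence loss, or compound toxic to the fish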;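 further: larvae 5 to 7 days old with five fish per well; signal comes from phospholipase A2 cleavage of quenched PED6 carried via bile; overnight exposure to compound and PED6 before scoring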). The settings on record: Zebrafish larvae PED6 lipid processing, fluorescence scoring; screened at 20 µM (by protocol).
Assay [10] in a line: loss of swimming-algae plug formation – whole organism, Chlamydomonas reinhardtii, WT vs cilia-less mutant, absorbance, 96-well, primary screen (AID 463189).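 Further: 0% = wild type cc124 cells in DMSO and 100% = ciliumless bld1 mutant cells.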 The settings on record: Chlamydomonas reinhardtii gravitaxis, OD600 absorbance, 2 days; at 10 µM; stronger effect = higher value.
Assay [11] is described as follows: blockers of RIG-like receptor reporter activation – cell-based, Sendai virus stimulus, luciferase, 10K MLSCN set, TLR/RLR signaling modifier project, primary screen (AID 602276;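 active means inhibition at or above 50% at 10 µM; inactive means inhibition below 50%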;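 further: firefly luciferase from ISG56 promoter only with Renilla not read in this screen; 0% = Sendai virus plus DMSO and 100% = medium plus DMSO without virus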). The settings on record: HEK293 RL24 IRF3 luciferase reporter, at 10 µM, stronger effect = higher value.
The nature of assay [12]: TLR3 IRF3 reporter activation blockers – cell-based, poly I:C stimulus, luciferase, 10K MLSCN set, primary screen (AID 602277;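 active means inhibition of the reporter signal at or above 50%; inactive means inhibition below 50%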). The settings on record: HEK293-TLR3 RL24 IRF3 luciferase reporter, at 10 µM, stronger effect = higher value.
[13] abbreviates: measured here: cell density z-score.
The mark [14] stands for this setting: measured here: nuclear c-Myc green intensity z-score.
The mark [15] stands for this setting: measured here: nuclear pErk red intensity z-score, stronger effect = higher value.

Sequence of Voltage-gated potassium channel subunit beta-2 (Rattus norvegicus) (P62483 whole entry, looked up): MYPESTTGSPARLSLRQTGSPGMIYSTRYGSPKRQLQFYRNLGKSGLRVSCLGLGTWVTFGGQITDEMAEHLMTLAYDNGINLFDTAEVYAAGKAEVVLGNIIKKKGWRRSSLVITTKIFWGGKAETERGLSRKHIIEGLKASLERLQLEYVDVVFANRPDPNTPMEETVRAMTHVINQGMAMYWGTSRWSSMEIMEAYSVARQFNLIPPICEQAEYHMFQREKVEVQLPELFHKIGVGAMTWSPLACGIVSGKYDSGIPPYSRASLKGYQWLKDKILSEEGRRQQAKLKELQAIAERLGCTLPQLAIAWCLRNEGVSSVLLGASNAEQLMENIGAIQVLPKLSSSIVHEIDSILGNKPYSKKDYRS
Sequence of Alpha-2C adrenergic receptor (Homo sapiens) (P18825 whole entry, looked up): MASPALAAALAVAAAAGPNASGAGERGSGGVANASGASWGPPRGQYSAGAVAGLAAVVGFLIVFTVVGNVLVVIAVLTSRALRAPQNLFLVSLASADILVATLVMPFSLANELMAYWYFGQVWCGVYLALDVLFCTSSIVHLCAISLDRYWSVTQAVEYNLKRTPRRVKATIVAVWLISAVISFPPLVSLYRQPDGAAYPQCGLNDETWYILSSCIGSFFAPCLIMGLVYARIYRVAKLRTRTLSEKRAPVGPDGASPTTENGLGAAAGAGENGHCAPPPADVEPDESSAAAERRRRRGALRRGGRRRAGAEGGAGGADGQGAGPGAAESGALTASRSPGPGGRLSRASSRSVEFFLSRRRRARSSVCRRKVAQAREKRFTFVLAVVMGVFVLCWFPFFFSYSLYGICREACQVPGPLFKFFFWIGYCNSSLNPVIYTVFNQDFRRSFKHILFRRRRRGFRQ
Sequence of Dual specificity protein phosphatase 6 (Homo sapiens) (Q16828 whole entry, looked up): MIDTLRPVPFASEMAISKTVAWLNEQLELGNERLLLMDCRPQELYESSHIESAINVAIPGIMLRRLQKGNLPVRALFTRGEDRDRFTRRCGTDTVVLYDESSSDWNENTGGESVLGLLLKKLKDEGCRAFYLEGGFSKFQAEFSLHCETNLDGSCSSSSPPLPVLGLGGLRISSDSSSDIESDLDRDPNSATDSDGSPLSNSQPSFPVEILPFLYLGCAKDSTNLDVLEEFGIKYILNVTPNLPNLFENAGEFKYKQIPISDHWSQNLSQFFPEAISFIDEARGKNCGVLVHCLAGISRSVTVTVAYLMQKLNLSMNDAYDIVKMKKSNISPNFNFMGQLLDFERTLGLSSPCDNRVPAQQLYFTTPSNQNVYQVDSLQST

With `Nc1nc(N)c2nc(-c3ccccc3)c(N)nc2n1`, the cell count in [1] was 640. Further, the inhibition in [1] was -0.8% (inactive); in assay [3], -64.7% (inactive); in assay [5], -11.9% (inactive); in [10] it was 4.85% (inactive) and -8.55% (inactive); in assay [11] it was 12.2% (inactive); in assay [12], 34.5% (inactive). In addition, the inhibition of aggregation in assay [2] is -9.9% (inactive). Further, the nuclei count is 107% in [2] and 133% in assay [3]. The z-score in assay [4] (setting [13]) was -0.982; in [4] (setting [14]), -0.143; in [4] (setting [15]), 2.15. Also, the fluorescence slope in assay [6] was -0.0137 (active). In addition, the NADPH fluorescence slope in assay [7] was -1.2e-05 (inactive). Moreover, in [8], the slope is 0.00479 (inactive). The result in assay [9] was inactive.

`COc1ccccc1NC(=O)C1=C(C)NC(SCC(=O)c2ccc(C)cc2)=C(C#N)C1c1ccco1` (stereo not given): the cell count in assay [1] is 529. The inhibition is -0.5% (inactive) in assay [1]; 6.5% (inactive) in assay [3]; -2.07% (inactive) in assay [5]; 36.3% (inactive) in [10]; -17.3% (inactive) in assay [11]; -56.3% (inactive) in [12]. Also, in assay [2], the inhibition of aggregation was 9.6% (inactive). The nuclei count in [2] came out at 99.4%; in assay [3], 114%. The z-score was 0.647 in assay [4] (setting [13]), -0.415 in assay [4] (setting [14]) and 1.41 in assay [4] (setting [15]). Also, the fluorescence slope in [6] is -0.481 (inactive). Besides, the NADPH fluorescence slope in assay [7] was -7.1e-05 (inactive). For the same compound, the slope in [8] was 0.00753 (inactive). Besides, the call in assay [9] was inactive.

In the case of `Nc1cccc(C(=O)O)c1`, the cell count in [1] was 563. For the same compound, the inhibition was 3.8% (inactive) in assay [1]; -31.1% (inactive) in assay [3]; 12.4% (inactive) in assay [5]; -1.48% (inactive) in assay [10]; 9.57% (inactive) in assay [11]; 34.4% (inactive) in assay [12]. In addition, the inhibition of aggregation in assay [2] is 28.2% (inactive). Further, the results for the nuclei count in assay [2] and in [3] were 59% and 97.4%, respectively. Further, the z-score is 1.14 in assay [4] (setting [13]), 0.242 in assay [4] (setting [14]) and -0.0201 in [4] (setting [15]). The fluorescence slope in assay [6] was -0.462 (inactive). Moreover, in [7], the NADPH fluorescence slope is -4.9e-05 (inactive). For the same compound, in assay [8], the slope was 0.00577 (inactive). Also, the call in assay [9] was inactive.

For `NCc1ccc(S(N)(=O)=O)cc1`, in assay [1], the cell count was found to be 705. For the same compound, the inhibition in assay [1] was -2.8% (inactive); in assay [3], -71.2% (inactive); in assay [5] it was 21.2% (inactive); in assay [10] it was 1.96% (inactive); in assay [11] it was 14% (inactive); in assay [12] it was 32.7% (inactive). The inhibition of aggregation in [2] is 26.6% (inactive). The nuclei count in assay [2] amounted to 107%; in assay [3], 118%. Further, the figures for the z-score in assay [4] (setting [13]), in [4] (setting [14]) and in [4] (setting [15]) were 0.933, -0.356 and -0.92, respectively. Further, the fluorescence slope in assay [6] was -0.453 (inactive). Further, the NADPH fluorescence slope in [7] is -9.2e-05 (inactive). In addition, the slope in assay [8] was 0.00484 (inactive). In [9], the result was inactive.

`N#Cc1c(N)n(CCOC(=O)c2cccc(Br)c2)c2nc3ccccc3nc12`: in assay [1], the cell count stood at 592. Besides, the inhibition in assay [1] is 0.6% (inactive); in assay [3] it was -20.6% (inactive); in assay [5], -1.12% (inactive); in [10], 15.2% (inactive); in [11], 16.3% (inactive); in assay [12], 30.6% (inactive). Also, the inhibition of aggregation in assay [2] was -46.7% (inactive). Besides, the nuclei count in [2] was 75.5%; in assay [3], 108%. In addition, the z-score in assay [4] (setting [13]) is 1.33; in assay [4] (setting [14]) it was -2.21; in [4] (setting [15]) it was -0.755. Moreover, the fluorescence slope in assay [6] was -0.434 (inactive). In addition, the NADPH fluorescence slope in [7] is -0.000171 (inactive). Further, in assay [8], the slope was 0.00581 (inactive). Besides, the outcome in [9] was inactive.

Take `CCOC(=O)C1=C[C@]2(CC)CCCN3CCc4c(n1c1ccccc41)[C@@H]32`: the cell count in assay [1] turned out to be 689. Further, the inhibition in assay [1] was -1.6% (inactive); in assay [3], -59.3% (inactive); in [5] it was 3.45% (inactive); in assay [10] it was 5.61% (inactive) and -6.65% (inactive); in assay [11], 5.01% (inactive); in [12], 18.6% (inactive). For the same compound, the inhibition of aggregation in [2] was 15.2% (inactive). The nuclei count came out at 106% in [2] and 130% in [3]. For the same compound, the z-score in [4] (setting [13]) is -0.259; in assay [4] (setting [14]), 0.193; in assay [4] (setting [15]) it was -0.265. Also, the fluorescence slope in assay [6] was -0.443 (inactive). The NADPH fluorescence slope in assay [7] was -4.6e-05 (inactive). Moreover, the slope in assay [8] is 0.013 (active). For the same compound, the compound was called inactive in assay [9].

As to `COc1ccc(C2/C(=C(/O)c3ccc(OC(C)C)cc3)C(=O)C(=O)N2CCCN2CCOCC2)cc1` (stereo not given), in assay [1], the cell count worked out at 466. The inhibition in assay [1] is 4.1% (inactive); in [3] it was -19.1% (inactive); in assay [5] it was -11.9% (inactive); in assay [10], -1.04% (inactive); in assay [11], 9.78% (inactive); in [12] it was 13.7% (inactive). Further, the inhibition of aggregation in assay [2] was -2.7% (inactive). Further, the nuclei count came to 102% in [2] and 134% in assay [3]. The z-score in [4] (setting [13]) is -0.477; in [4] (setting [14]), 0.263; in assay [4] (setting [15]) it was 0.227. In assay [6], the fluorescence slope is -0.319 (inactive). Moreover, the NADPH fluorescence slope in assay [7] was -2e-05 (inactive). In addition, the slope in assay [8] was 0.00508 (inactive). Besides, in assay [9], the compound was classed as inactive.

As to `CC(=O)Oc1cccc2c1C(=O)c1c(OC(C)=O)cc(C(=O)O)cc1C2=O`, the cell count in [1] came out at 646. Further, the inhibition in assay [1] is 3.9% (inactive); in assay [3] it was -52.7% (inactive); in assay [5], -9.66% (inactive); in assay [10], -7.39% (inactive); in assay [11], 4.71% (inactive); in assay [12], 26.5% (inactive). In addition, the inhibition of aggregation in assay [2] was 6.8% (inactive). Also, the results for the nuclei count in assay [2] and in [3] were 105% and 124%, respectively. The z-score was -1.09 in assay [4] (setting [13]), -1.04 in assay [4] (setting [14]) and -0.102 in [4] (setting [15]). In addition, in assay [6], the fluorescence slope was -0.438 (inactive). Moreover, the NADPH fluorescence slope in assay [7] was -4.5e-05 (inactive). In assay [8], the slope is 0.00622 (inactive). In addition, in assay [9], the compound was called inactive.

On to `S=C(N=Nc1ccccc1)NNc1ccccc1`, for which the cell count in assay [1] amounted to 456. Further, the inhibition is -24.6% (inactive) in [1]; -51.9% (inactive) in assay [3]; -2.46% (inactive) in assay [5]; 12.8% (inactive) in assay [10]; -11.4% (inactive) in assay [11]; -44.3% (inactive) in assay [12]. Further, the inhibition of aggregation in assay [2] is 15.4% (inactive). The values for the nuclei count in assay [2] and in assay [3] were 97.4% and 122%, respectively. The z-score in assay [4] (setting [13]) is 0.583; in assay [4] (setting [14]), -0.233; in assay [4] (setting [15]), 0.888. The fluorescence slope in [6] was -0.552 (inactive). Further, the NADPH fluorescence slope in assay [7] was -4.2e-05 (inactive). For the same compound, the slope in assay [8] was 0.0111 (inactive). The result in assay [9] was inactive.

Take `CCC(c1c(C)n(C)n(-c2ccccc2)c1=O)c1c(C)n(C)n(-c2ccccc2)c1=O`: in [1], the cell count was 550. Moreover, the inhibition was -4.3% (inactive) in assay [1]; -51.3% (inactive) in [3]; 3.66% (inactive) in assay [5]; 5% (inactive) in [10]; 17.6% (inactive) in [11]; 17.1% (inactive) in assay [12]. For the same compound, the inhibition of aggregation in [2] was 27.5% (inactive). The nuclei count in [2] stood at 89.2%; in [3], 125%. For the same compound, the z-score was -0.849 in assay [4] (setting [13]), -0.188 in [4] (setting [14]) and -0.348 in [4] (setting [15]). The fluorescence slope in assay [6] is -0.488 (inactive). Moreover, the NADPH fluorescence slope in [7] was -0.000154 (inactive). Moreover, the slope in assay [8] was 0.00494 (inactive). In addition, the compound was called inactive in [9].

Values taken from PubChem BioAssay.
